# Inconclusive results are not listed. A number with no mark means an inactive call. Active and inactive are the calls of the source. The call rests on the fitted dose curve; in most records, active means well fitted cell-killing curve with a large enough effect in the repeat runs; inconclusive means weak or mixed curves, or effect the other way; inactive means no such curve, though single readings can be large or run the other way.
# Test: Caspase-3/7 induction in CHO-K1 cells by small molecules, qHTS cell viability counter screen (AID 1346979); further: nearly all actives have a fitted effect of over 35% in size
# Conditions: CellTiter-Fluor fluorescence, 17 h; series mostly up to 92.4 µM; activity change, negative = cytotoxicity: at the top concentration
# Excerpt: National Center for Advancing Translational Sciences [NCATS]
# NIH Chemical Genomics Center [NCGC]
# U.S. Environmental Protection Agency [EPA]
# National Institutes of Environmental Health Sciences [NIEHS]
# National Toxicology Program [NTP]
# U.S. Food and Drug Administration [FDA]
# Apoptosis is a process of programmed cell death and plays a central role in the development of multicellular organisms. It is a highly regulated process and induces cell death by activating caspases, which are the members of cysteine aspartic acid-specific protease (caspase) family. Caspases involved in apoptosis are classified by their mechanism of action as initiator caspases (caspase-2, -8, -9 and -10) and executioner caspases (caspase-3, -6, and -7). Inhibition of apoptosis results in number of cancers, autoimmune diseases, inflammatory diseases and viral infection. To identify small molecule compounds that induce apoptosis, a homogeneous, luminescent Caspase-Glo 3/7 assay was used. Wild type CHO-K1 cells were used to screen Tox21 libraries for identifying caspase-3/7 activity inducers. Also cytotoxicity of the compounds was tested in parallel by measuring the cell viability using CellTiter-Fluor assay system in the same wells.
# Tox21 Assay Protocol Summary:
# CHO-K1 cells were dispensed at 1,500 per well in 5uL of culture medium into white solid bottom 1536-well plates (Corning Life Sciences, Corning, NY) using a Multidrop Combi (Thermo Scientific, Waltham, MA) dispenser. The assay plates were incubated at 37 C and 5% CO2 for 5hr, and then 23nL of compounds dissolved in DMSO and positive control were transferred using a Pintool station (Wako, San Diego, CA). The assay plates were incubated at 37C and 5% CO2 for 17hr. For cytotoxicity read, after 16hr incubation at 37C, 1uL CellTiter-Fluor reagent (Promega Corporation, Madison, WI) was added to each well of the assay plates using Flying Reagent Dispenser (FRD, Aurora Discovery, San Diego, CA). After 1hr incubation at 37C and 5% CO2, the fluorescence signal was quantified using a ViewLux plate reader (PerkinElmer, Shelton, CT).
# On the % scale 0 is the no-effect control and ±100 the full control effect; potency means the concentration at half of the fitted maximal effect.
SMILES,"activity change, negative = cytotoxicity",Potency
Cc1nc2sccn2c(=O)c1CCN1CCC(=C(c2ccc(F)cc2)c2ccc(F)cc2)CC1,-9.37% [at 42.5 µM],–
CCCCC(CC)COCCC#N (stereo not given),5.61%,–
O=C(NC1CCN(CCc2c[nH]c3ccccc23)CC1)c1ccccc1,-1.5% [at 42.5 µM],–
O=C(O)c1cc(C(=O)O)c(C(=O)O)cc1C(=O)O,0.0517%,–
CCCCCCCCCCCCN1CCOCC1,6.35%,–
Nc1ccc(C(=O)Oc2ccccc2)c(O)c1,-4.87% [at 42.5 µM],–
CC(C)(C(=O)O)c1ccc(C(O)CCCN2CCC(C(O)(c3ccccc3)c3ccccc3)CC2)cc1 (stereo not given),4.9% [at 42.5 µM],–
C=CC(C)CCC=C(C)C (stereo not given),11.2%,–
CC(=O)Oc1cccc2c1C(=O)c1c(OC(C)=O)cc(C(=O)O)cc1C2=O,–,29.8 µM (active)
CCOC(C)OCC,2.6%,–
C=C(C)C(=O)OCCCCCCCCCCOC(=O)C(=C)C,-0.629%,–
O=C(O)c1ccncc1,10.3%,–
CC(CN=Cc1ccccc1O)N=Cc1ccccc1O (stereo not given),-0.667%,–
CCOC(=O)CC(O)(CC(=O)OCC)C(=O)OCC,4.11%,–
CC(CCl)OC(C)CCl (stereo not given),5.35%,–
O=C(O)c1ccccc1-n1cc(C(=O)O)c(=O)c2cc(Nc3c(F)cc(F)cc3Cl)c(Cl)cc21,1.3%,–
C=C[Si]1(C)O[Si](C)(C=C)O[Si](C)(C=C)O[Si](C)(C=C)O1 (stereo not given),-0.116%,–
NC(=O)c1ccccc1,5.33%,–
CC(CC(C#N)(c1ccccc1)C(C)C)N(C)C (stereo not given),1.72% [at 42.5 µM],–
Clc1nc2ccccc2nc1Cl,-11.8%,–

SMILES,"activity change, negative = cytotoxicity",Potency
c1ccc(-c2ccc(-c3ccccc3)cc2)cc1,11.6% [at 19 µM],–
N#C[C@@H]1CC(F)(F)CN1C(=O)CNC1CC2CCC(C1)N2c1ncccn1 (stereo not given in full),7.48%,–
CCCCOc1ccc(N)cc1,-0.492%,–
CC(C)=CCC[C@H](C)CCO,8.27%,–
Nc1ccccc1Nc1ccccc1,–,27.4 µM (active)
CCCCCCCCNC,6.23%,–
N#Cc1ccc(CC(=O)c2cccc(C(F)(F)F)c2)cc1,-0.606%,–
Cc1ccc(S(=O)(=O)NC(=O)NC2CCCC2)cc1,11.3% [at 42.5 µM],–
CC1=C(C)C(=O)C(CCCCC#CCCCC#CCO)=C(C)C1=O,–,29.8 µM (active)
O=C(O)c1ccccc1[N+](=O)[O-],7.26%,–
O=c1[nH]nc(-c2ccc([N+](=O)[O-])o2)o1,–,61.1 µM (active)
CC1(C)CC(O)CC(C)(C)N1[O],1.61%,–
Cc1ccccc1CCO,6.86%,–
Cc1cc(C)n(CO)n1,-0.892%,–
C=CC(=O)NC(C)(C)C,1.14%,–
O=C(O)c1ccc2cc(O)ccc2c1,8.75%,–
C=CCCC,-1.2%,–
O=C(O)c1cc(C(=O)O)cc([N+](=O)[O-])c1,10.4%,–
Cc1cc(SC2=C(O)C[C@@](CCc3ccc(N)cc3)(C(C)C)OC2=O)c(C(C)(C)C)cc1CO,-11.4%,–
CC(C(=O)O)c1ccc2c(c1)Cc1cccnc1O2 (stereo not given),10.3% [at 42.5 µM],–

# — PubChem BioAssay (Tox21)
